Source: PubChem BioAssay (several laboratories)
tim10-1 inh = growth inhibitors of tim10-1 mutant yeast, primary screen, luminescence, uHTS; S. cerevisiae tim10-1 ts strain growth, BacTiter-Glo, 24 h; inhibition, % at 20 µM; actives 2.2% (n = 330,000); AID 463190, 2010;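 active = inhibition of at least 40%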;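 also: mutant grown at 25 °C; 0% = DMSO wells with yeast and 100% = wells holding no yeast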
tim23-1 inh = growth inhibitors of tim23-1 mutant yeast, primary screen, luminescence, uHTS; actives 1.3% (n = 330,000); AID 463212, 2010; inhibition, % at 20 µM; S. cerevisiae tim23-1 growth, BacTiter-Glo luminescence, 24 h;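 active = growth inhibition of the mutant yeast at or above 50%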;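 also: temperature-sensitive mutant grown at 25 °C; plate controls were DMSO-treated mutant yeast for no effect and medium wells lacking yeast for full effect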
V-ATPase pH = regulators of yeast V-ATPase proton pumping, primary screen, pHLuorin cytosolic pH fluorescence; actives 0.37% (n = 350,000); S. cerevisiae; AID 504577, 2011; response, % at 10 µM; in the data active = response mostly above about 7.3%, no sharp cut-off; inactive = mostly below about 5.4%; also: actives read high
PfHsp90 set2 = growth inhibition of PfHsp90-expressing yeast, primary screen, antimalarial PfHsp90 inhibitor project, S. cerevisiae, BacTiter-Glo luminescence, single point, set 2; BacTiter-Glo ATP, 48 h; yeast lacking PDR1 and PDR3 efflux regulators; inhibition, % at 9.4 µM; AID 504621, 2011; actives 0.32% (n = 310,000);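 active = every replicate shows inhibition above about 80%, whatever the replicate mean, limit read from the data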;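 also: 0% = DMSO neutral controls and 100% = 20 µM radicicol positive controls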
TIM10 inh = growth inhibitors of isogenic TIM10 control yeast, primary screen, counter-screen for tim10-1 yeast inhibitor project, luminescence, uHTS; inhibition, % at 10 µM; actives 1.4% (n = 330,000); AID 463195, 2010; S. cerevisiae TIM10 strain growth, BacTiter-Glo luminescence, 24 h;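 active = inhibition of 40% or more at the single tested concentration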;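 also: wild-type TIM10 isogenic control strain grown at permissive 25 °C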
tim10-1 conf = growth inhibitors of tim10-1 mutant yeast, confirmation, single concentration, luminescence, S. cerevisiae. actives 56% (n = 7,400). shares compounds with tim10-1 inh. S. cerevisiae tim10-1 ts strain growth, BacTiter-Glo, 24 h. inhibition, % at 20 µM;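 active = inhibition of yeast growth at or above a set limit in either of two repeat tests at 20 µM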;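 also: tim10-1 mutant grown at permissive 25 °C to find synthetic lethal compounds; 0% = DMSO yeast wells and 100% = medium wells without yeast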
Numbers without * were called inactive; x = no result shown. The list is not random: actives were taken first. Their share in the collection is about 3.7%.

SMILES	tim10-1 inh	tim23-1 inh	V-ATPase pH	PfHsp90 set2	TIM10 inh	tim10-1 conf
COc1cc(/C=C2\N=C(C)OC2=O)cc(OC)c1OC	9.8	21.7	6.3	13.3	4.0	x
Cc1ccc(S(=O)(=O)c2nc(S(C)(=O)=O)sc2N2CCCCC2C)cc1 (configuration not stated)	41.6*	43.0	-1.1	-79.6	37.4	42.7*
CN(C)/C=C/C(=O)c1ccc2noc(-c3ccccc3)c2c1	32.2	24.6	3.4	105.5*	19.5	x
CCN(C(=O)CN1C(=O)NC(c2ccccc2)(c2ccc(C)c(C)c2)C1=O)C1CCS(=O)(=O)C1 (configuration not stated)	4.0	-3.4	-3.2	16.3	6.6	x
CCN(CC)c1ccc(-c2nnc(SCC(=O)Nc3ccccc3C#N)n2-c2ccccc2)cc1	42.5*	29.8	3.4	1.0	20.2	19.9
CCOC(=O)N1CCN(c2c(F)cc3[nH]c(=S)[nH]c3c2Br)CC1	57.3*	34.8	-3.0	17.2	23.0	28.6
Cc1cccc(N(C(=O)c2csnn2)C(C(=O)NCc2ccccc2)c2cccs2)c1 (configuration not stated)	23.4	22.5	-1.2	15.2	-5.2	x
CC(C)COc1cccc(C(=O)N(CC(=O)Nc2ccccc2C(F)(F)F)Cc2ccco2)c1	9.9	27.6	1.2	-10.5	4.5	x
Cc1ccc(NC(=O)c2sc3nc(C)nc(N4CCN(c5ccccn5)CC4)c3c2C)c(C)c1	16.5	33.0	-1.7	28.9	16.4	x
Cc1cc(C)c2nc(C(F)(F)F)c(C#N)c(N)c2c1	41.6*	11.2	-4.9	-6.5	29.7	20.4
Cc1ccc(-c2csc3nc4c5ccccc5c(NCCCN5CCOCC5)nn4c(=O)c23)cc1	43.2*	17.7	x	x	-0.6	39.2*
CCc1ccc(NC(=O)Cn2nc(C(=O)O)c3ccccc3c2=O)cc1	3.1	0.9	-2.6	-3.6	-13.4	x
CCCCS/C(=C(/C#N)C(N)=O)c1cc2c([nH]1)CCCC2	44.9*	44.3	-1.8	x	29.7	37.8*
CCOC(=O)Cc1ccc(NS(=O)(=O)c2ccc(SC)cc2)cc1	20.4	29.2	1.1	17.2	10.2	x
COc1ccc(C(CCNCc2ccccc2)c2ccc(F)cc2)cc1 (configuration not stated)	45.5*	18.7	-0.7	-3.8	9.1	20.4
N#CC(c1ccccc1O)N1N=C(c2ccccc2)CC1c1ccccc1 (configuration not stated)	-39.4	23.3	-3.4	11.2	27.3	x
CC(=O)c1cccc(NS(=O)(=O)c2ccc(-c3cnc(C4CC4)o3)cc2)c1	31.5	27.3	-3.0	-22.0	-10.7	x
Cc1cccc(NC2=C(NCCO)C(=O)c3ccccc3C2=O)c1	41.5*	33.6	1.7	-36.4	5.1	32.2*
Cc1nonc1NC(=O)CSc1nnc(N)s1	-6.7	1.7	0.4	12.2	-0.3	x
C/C(=N\NC(=O)c1ccc2c(c1)OCO2)c1ccc(NC(=O)CCCC(=O)O)cc1	-24.4	-2.4	-3.1	-17.3	8.9	x
Nc1ccc(-c2nc3ccccc3o2)cc1	19.6	22.4	-1.6	-11.5	16.0	x
COC(=S)N/C(=N\S(=O)(=O)c1ccc(Cl)cc1)c1ccccc1	16.5	20.9	-2.1	-9.7	11.7	x
COc1ccc(F)cc1S(=O)(=O)n1nnc2ccccc21	50.3*	47.4	-0.5	8.5	24.3	41.0*
Cc1nc2cc(-c3sccc3-n3cccc3)nn2c(C)c1C	46.0*	40.9	2.9	-21.1	19.8	34.1*
Cc1ccc(C)c(N2CCN(S(=O)(=O)c3ccc4c(c3)NC(=O)CS4)CC2)c1	45.6*	39.2	0.8	21.5	11.6	9.8
CCOC(=O)N1CCN(C(=O)Nc2ccc3nc(C)sc3c2)CC1	-3.1	-4.3	0.1	-7.6	5.7	x
Cc1cccc(C)c1OCC(=O)Nc1ccc(NC(=O)c2ccco2)cc1	-2.2	7.0	0.4	x	6.6	x
COc1ccc(/C=C/C(=O)O)cc1S(=O)(=O)N1CCC(C)CC1	5.0	23.8	-0.4	-13.7	5.3	x
Cc1cc(C)c2sc(NC(=O)c3ccc([N+](=O)[O-])o3)nc2c1	56.5*	24.3	-4.5	73.7	-0.6	54.5*
